HIF-2a inh: HIF-2a reporter inhibitors, primary screen, luminescence, 786-0 RCC cells; 786-0 RCC cells HIF-2a reporter, luciferase luminescence, overnight; inhibition, % at 18.8 µM; hit rate 0.72% among 360,000;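 active means inhibition of the luminescence signal of 40% or more relative to plate controls, in a single-dose primary screen at 18.75 µM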
TROY NFkB inh: inhibitors of TROY-driven NF-kB signaling, primary screen, Q293 LMP1-TROYcd cells, NF-kB luciferase, uHTS; Q293 LMP1-TROYcd NF-kB luciferase reporter, 4 h; inhibition, % at 10 µM; hit rate 0.98% among 360,000;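 active means compounds whose plate-normalised and pattern-corrected inhibition of the luciferase reporter signal at the single screening dose is 50% or more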
CF NFkB inh: inhibitors of PAF-induced NF-kB signaling, primary screen, cell-based, GFP fluorescence, uHTS. KKLEB NF-kB-GFP reporter, GFP fluorescence overnight. inhibition, % at 5 µM. hit rate 0.86% among 360,000. AID 588850, 2011;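 active means at least 50% inhibition at 5 µM, scaled per plate between neutral and stimulator controls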;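 further: PAF is a Pseudomonas aeruginosa culture filtrate used as stimulus; plate controls were PAF-stimulated DMSO wells for no effect and unstimulated DMSO wells for full effect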
TWEAK Fn14 block: inhibitors of TWEAK-Fn14 signaling, primary screen, luciferase reporter cells, uHTS. TWEAK-stimulated Fn14 reporter cells, luciferase luminescence, 8 h. inhibition, % at 10 µM. hit rate 2% among 360,000. AID 1159606, 2016; in the data active means inhibition above about 50%
Peg3 promoter: Peg3 promoter-driven luciferase inhibitors, primary screen, cell-based, HeLa, luciferase luminescence; inhibition, % at 20 µM; hit rate 1.7% among 360,000; HeLa PEG-Prom luciferase reporter, overnight;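 active means inhibition of at least 50% at 20 µM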
KKLEB tox: cytotoxicity in KKLEB CF airway cells, primary screen, cytotoxicity control for CF NF-kB inhibitor project, cell-based, uHTS, fluorescence assay plates; KKLEB CF airway cells viability, ATPlite luminescence, overnight; stronger effect = lower value; cells stimulated with P. aeruginosa culture filtrate; AID 602141, 2011; activity change (cytotoxicity), % at 5 µM; hit rate 0.36% among 360,000;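 active means corrected activity change at or below -50% at 5 µM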
* marks the source's active call; other numbers are inactive results; x = not tested or not shown. The list is not random: actives were taken first. Their share in the collection is about 4%.

SMILES | HIF-2a inh | TROY NFkB inh | CF NFkB inh | TWEAK Fn14 block | Peg3 promoter | KKLEB tox
CCN(CC)C(=O)[C@H]1C[C@H](CC(=O)NC/C=C(\C)CCC=C(C)C)C(=O)N2CCc3c([nH]c4cc(CCC(=O)N(C)C)ccc34)[C@]12C | 3 | 6 | 8 | 5 | 5 | -7
O=C(N/N=C/c1cn(-c2ccccc2)nc1-c1cc2ccccc2o1)c1cccnc1 | -173 | 63* | 25 | 85* | -53 | -19
CC(=O)Oc1ccc(N2C(=O)c3cccc4c([N+](=O)[O-])ccc(c34)C2=O)cc1 | 16 | 55* | 14 | -99 | 47 | 0
COc1cc(-c2cnc3c(NC=O)cc(-c4ccccc4Cl)cn23)cc(OC)c1OC | 2 | 44 | 31 | 59* | -1 | -20
Cc1[nH]c2ccccc2c1CC#N | 21 | 5 | -12 | -17 | 5 | 1
CCCOP(=O)(OCCC)C(NC(=O)C(C)(C)C)c1ccccc1 (configuration not stated) | 17 | 9 | 6 | -4 | 11 | 6
C=CCc1c(Cl)nc(C)nc1NCc1ccccc1 | 20 | 16 | 28 | 20 | 17 | -13
Oc1ccc(Nc2nc3ccccc3nc2Nc2ccc(O)cc2)cc1 | 75* | -37 | 21 | 76* | 96* | -6
Cc1ccnc(NC(=O)Nc2ccc(F)cc2)c1 | -193 | -21 | 6 | 5 | -287 | 0
Cc1ccc(C(=O)N/N=C/c2cccnc2)cc1Cl | -70 | -29 | -30 | 0 | -40 | 3
Cc1ccc(S(=O)(=O)c2c(C)cc(C)nc2Oc2cccc(C)c2C)cc1 | 31 | -4 | 1 | 72* | 30 | -5
C[C@@H]1CN([C@H](C)CO)C(=O)c2c(c3ccccc3n2C)-c2ccccc2CO[C@H]1CN(C)Cc1ccc(-c2ccccc2)cc1 | -15 | 20 | 4 | 44 | 83* | 0
CC1CC2=C(C(=O)O1)C(c1ccc(Cl)cc1)Nc1ccccc1N2 (configuration not stated) | 21 | 15 | -6 | 12 | 6 | -1
CCCc1ccc(C(=O)NC(=O)c2ccccc2O)cc1 | -195 | 34 | -7 | 57* | -102 | -7
COc1ccc(/C=C2/CSC/C(=C/c3ccc(OC)c(OC)c3)C2=O)cc1OC | 92* | 15 | 93* | 92* | 100* | -92*
CC(C)(O)C#Cc1ccc(C(=O)N2CCC(C(N)=O)(N3CCCCC3)CC2)o1 | 4 | 8 | -2 | 11 | 7 | 27
CCOC(=O)c1c(NC(=S)Nc2ccc(Cl)cc2)sc(C)c1C | -1 | -16 | 6 | 4 | 14 | -4
O=C1NC[C@@H](CCCCN2C[C@H](Cc3ccc(O)cc3)N(CC3CCCCC3)C(=O)C2=O)N(Cc2ccccc2)C1=O | -8 | -10 | x | 18 | x | x
Cc1cccc(C)c1Nc1ncnc(N)c1[N+](=O)[O-] | 6 | 7 | 4 | -12 | 0 | 4
CCOc1ccc(-c2cc(C(=O)Nc3ccc(C)c(NS(C)(=O)=O)c3)[nH]n2)c(C)c1 | -47 | 39 | -13 | 52* | -4 | 4
Cn1c(CC(=O)Nc2ccc(Cl)c(Cl)c2)nnc1SCC(=O)N1CCN(c2ccccc2)CC1 | 3 | 29 | 48 | 51* | 27 | -18
Cc1cc(/C=C2\SC(=O)N(C)C2=O)c(C)n1-c1ccc(O)cc1 | -88 | 18 | -17 | 87* | -101 | 4
CC(Oc1ccccc1F)C(=O)NC1CCS(=O)(=O)C1 (configuration not stated) | 4 | 4 | 6 | 8 | -16 | 3
O=C1c2cc([N+](=O)[O-])ccc2-c2cc(Br)c(N=C(NO)C(F)(F)F)cc21 | -31 | 79* | 29 | -63 | 97* | -23
c1ccc(-c2csc3ncnc(NCc4ccccn4)c23)cc1 | 22 | -14 | 22 | 65* | 39 | -14
COc1ccc(NC(=O)Nc2ccc([N+](=O)[O-])cc2)cn1 | -129 | -4 | -8 | -39 | -110 | -9
Cc1nc2cc(N3CCCCC3)c(NC(=O)c3ccncc3)cc2c(=O)n1Cc1ccccc1 | -3 | -10 | 15 | -10 | 86* | -7

Source: PubChem BioAssay
